Experimental data taken from PubChem BioAssay (EPA / NIEHS).
Where “and” joins values, the source holds several entries; their conditions need not be identical. Equal values may be shown once. Results filed as inconclusive are left out. Some compounds were tested as several samples or in several runs, with calls that do not always agree. Calls of active or inactive are those of the source. Rule for the calls: active = hit-call score of the fitted dose curve at least 0.9, where 1 is the maximum; inconclusive = response in the unintended direction; inactive = score below 0.9.

Target: human AKT serine/threonine Kinase 2 (AKT2), AKT2 (gene 208) (UniProt P31751)
Assay: NVS_ENZ_hAKT2: NovaScreen (NVS) Enzymatic Assay for human AKT serine/threonine Kinase 2 (AKT2) (AID 2283141)
How it was run: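 Cell-free fluorescence/electrophoretic mobility shift readout of recombinant human AKT2 activity, 1 h after chemical dosing. Duplicate primary screen at 25 uM, then singleton concentration-response up to 50 uM; loss of signal versus DMSO baseline.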

Chain of human AKT serine/threonine Kinase 2 (AKT2), AKT2 (gene 208) (P31751 whole entry, looked up): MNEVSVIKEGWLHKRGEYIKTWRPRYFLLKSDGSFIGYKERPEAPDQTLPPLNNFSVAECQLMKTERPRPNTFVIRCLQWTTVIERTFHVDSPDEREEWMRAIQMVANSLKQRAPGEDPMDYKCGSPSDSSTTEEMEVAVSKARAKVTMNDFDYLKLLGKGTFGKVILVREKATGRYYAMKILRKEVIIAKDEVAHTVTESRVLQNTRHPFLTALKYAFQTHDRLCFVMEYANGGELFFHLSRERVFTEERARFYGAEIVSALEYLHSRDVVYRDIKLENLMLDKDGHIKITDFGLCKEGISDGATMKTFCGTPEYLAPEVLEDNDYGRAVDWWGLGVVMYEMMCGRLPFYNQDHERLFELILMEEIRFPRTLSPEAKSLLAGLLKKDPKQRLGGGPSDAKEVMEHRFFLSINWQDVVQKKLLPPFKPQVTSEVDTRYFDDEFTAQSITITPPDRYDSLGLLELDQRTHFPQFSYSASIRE

SMILES | AC50 | outcome
S=C(S)NCCNC(=S)S.[Mn+2].[S-]C([S-])=NCCN=C([S-])[S-].[Zn+2] | 1.64 µM (active) and 1.94 µM (active) | –
CCCCC(CC)CN1C(=O)C2C3C=CC(C3)C2C1=O (stereo not given) | – | inactive
O=C(Nc1ccc([N+](=O)[O-])cc1Cl)c1cc(Cl)ccc1O | – | inactive
S=C([S-])NCCNC(=S)[S-].[Mn+2] | 606 nM (active) | –
CCC(O)=C1C(=O)CC(C(=O)O)CC1=O (stereo not given) | – | inactive

Target: human Caspase 4 (CASP4), CASP4 (gene 837) (UniProt P49662)
Assay: NVS_ENZ_hCASP4: NovaScreen (NVS) Enzymatic Assay for human Caspase 4 (CASP4) (AID 2283143)
How it was run: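 Compounds were first tested in duplicate at 25 uM, and hits were titrated singly to a 50 uM maximum. Recombinant protease from E. coli was read by fluorescence 2 h post-dose, and activity loss was fitted against the DMSO baseline.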

Chain of human Caspase 4 (CASP4), CASP4 (gene 837) (P49662 whole entry, looked up): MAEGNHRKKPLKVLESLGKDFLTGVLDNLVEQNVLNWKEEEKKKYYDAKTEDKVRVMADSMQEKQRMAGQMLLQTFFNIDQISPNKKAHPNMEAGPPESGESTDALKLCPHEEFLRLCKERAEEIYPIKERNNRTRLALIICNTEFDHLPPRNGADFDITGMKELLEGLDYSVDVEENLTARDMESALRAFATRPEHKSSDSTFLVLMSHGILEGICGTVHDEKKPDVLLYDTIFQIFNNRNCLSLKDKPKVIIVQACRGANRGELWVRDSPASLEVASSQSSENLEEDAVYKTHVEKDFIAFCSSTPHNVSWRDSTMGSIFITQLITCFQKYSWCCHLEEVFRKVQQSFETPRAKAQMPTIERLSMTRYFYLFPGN

SMILES | AC50 | outcome
S=C(S)NCCNC(=S)S.[Mn+2].[S-]C([S-])=NCCN=C([S-])[S-].[Zn+2] | 179 nM (active) | inactive
S=C([S-])NCCNC(=S)[S-].[Mn+2] | – | inactive
CCC(O)=C1C(=O)CC(C(=O)O)CC1=O (stereo not given) | – | inactive

Target: CDK2 (gene 1017) (UniProt P24941)
Assay: NVS_ENZ_hCDK2: NovaScreen (NVS) Enzymatic Assay for human Cyclin-Cependent Kinase 2 (CDK2) (AID 2283144)
How it was run: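 Compounds screened in duplicate at 25 uM, then in singleton concentration-response to a maximum of 50 uM, against recombinant CDK2; kinase activity read 1 hr after dosing by fluorescence with mobility-shift separation of substrate and product.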

SMILES | AC50 | outcome
O=C(O)C1(C(=O)Nc2ccc(Cl)cc2Cl)CC1 | 7.29 µM (active) | –
N[C@@H](Cc1cc(I)c(Oc2ccc(O)c(I)c2)c(I)c1)C(=O)O | – | inactive
S=C(S)NCCNC(=S)S.[Mn+2].[S-]C([S-])=NCCN=C([S-])[S-].[Zn+2] | 0.879 µM (active) | –
S=C([S-])NCCNC(=S)[S-].[Mn+2] | 11.4 µM (active) | –

Target: human Caspase 8 (CASP8), CASP8 (gene 841) (UniProt Q14790)
Assay: NVS_ENZ_hCASP8: NovaScreen (NVS) Enzymatic Assay for human Caspase 8 (CASP8) (AID 2283146)
How it was run: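 The primary screen tested compounds in duplicate at a single 25 uM concentration, with actives followed up in concentration series. Activity of recombinant (E. coli) protease was measured by fluorescence 1 h post-dose, as signal loss against DMSO.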

Chain of human Caspase 8 (CASP8), CASP8 (gene 841) (Q14790 whole entry, looked up): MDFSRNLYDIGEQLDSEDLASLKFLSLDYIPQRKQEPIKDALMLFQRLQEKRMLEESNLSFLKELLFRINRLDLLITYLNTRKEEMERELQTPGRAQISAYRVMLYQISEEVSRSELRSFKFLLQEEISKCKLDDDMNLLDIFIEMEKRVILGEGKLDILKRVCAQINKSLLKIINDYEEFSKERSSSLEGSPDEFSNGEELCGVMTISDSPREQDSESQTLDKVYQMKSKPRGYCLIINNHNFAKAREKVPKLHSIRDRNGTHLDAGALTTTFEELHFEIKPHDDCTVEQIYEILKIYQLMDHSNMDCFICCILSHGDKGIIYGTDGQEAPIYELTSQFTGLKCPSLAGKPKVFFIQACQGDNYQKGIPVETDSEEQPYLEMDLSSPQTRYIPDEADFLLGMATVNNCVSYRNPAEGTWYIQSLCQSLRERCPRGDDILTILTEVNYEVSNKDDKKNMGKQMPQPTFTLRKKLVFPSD

SMILES | AC50 | outcome
O=C(O)C1(C(=O)Nc2ccc(Cl)cc2Cl)CC1 | 7.55 µM (active) | –
S=C(S)NCCNC(=S)S.[Mn+2].[S-]C([S-])=NCCN=C([S-])[S-].[Zn+2] | – | inactive
CC(C)(c1ccc(O)cc1)c1ccc(O)cc1 | – | inactive
S=C([S-])NCCNC(=S)[S-].[Mn+2] | – | inactive

Target: human Casein Kinase 2- alpha 2 beta 2 (CK2a2b2), CSNK2A1 (gene 1457) (UniProt P68400)
Assay: NVS_ENZ_hCK2a2b2: NovaScreen (NVS) Enzymatic Assay for human Casein Kinase 2- alpha 2 beta 2 (CK2a2b2) (AID 2283147)
How it was run: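 Compounds were first screened in duplicate at 25 uM, and those passing the threshold were re-tested in concentration series up to a 50 uM maximum. Kinase activity of recombinant human CK2 α2β2 was measured 1 h after dosing by fluorescent substrate/product mobility-shift separation.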

Chain of human Casein Kinase 2- alpha 2 beta 2 (CK2a2b2), CSNK2A1 (gene 1457) (P68400 whole entry, looked up): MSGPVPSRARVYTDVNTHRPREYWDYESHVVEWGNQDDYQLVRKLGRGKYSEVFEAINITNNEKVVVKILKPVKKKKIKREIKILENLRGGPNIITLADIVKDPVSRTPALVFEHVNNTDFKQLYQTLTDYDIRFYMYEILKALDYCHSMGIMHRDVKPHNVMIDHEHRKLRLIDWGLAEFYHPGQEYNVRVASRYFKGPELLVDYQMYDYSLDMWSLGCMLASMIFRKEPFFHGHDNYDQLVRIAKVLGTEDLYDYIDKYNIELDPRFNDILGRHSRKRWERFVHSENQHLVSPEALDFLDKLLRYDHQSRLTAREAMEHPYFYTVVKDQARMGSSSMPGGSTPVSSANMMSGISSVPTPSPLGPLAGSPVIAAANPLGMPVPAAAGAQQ

SMILES | AC50
O=C(O)C1(C(=O)Nc2ccc(Cl)cc2Cl)CC1 | 12.7 µM (active)
S=C(S)NCCNC(=S)S.[Mn+2].[S-]C([S-])=NCCN=C([S-])[S-].[Zn+2] | 5.4 µM (active)
N#CSCSc1nc2ccccc2s1 | 14.4 µM (active)
S=C([S-])NCCNC(=S)[S-].[Mn+2] | 3.93 µM (active)

Target: human Casein Kinase 1-delta (CK1D), CSNK1D (gene 1453) (UniProt P48730)
Assay: NVS_ENZ_hCK1D: NovaScreen (NVS) Enzymatic Assay for human Casein Kinase 1-delta (CK1D) (AID 2283148)
How it was run: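 Recombinant human CK1-delta, cell-free; fluorescent substrate with electrophoretic mobility-shift separation of product, read 1 h after dosing. Single 25 uM duplicate screen, then concentration-response up to 50 uM; loss of signal vs DMSO.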

Chain of human Casein Kinase 1-delta (CK1D), CSNK1D (gene 1453) (P48730 whole entry, looked up): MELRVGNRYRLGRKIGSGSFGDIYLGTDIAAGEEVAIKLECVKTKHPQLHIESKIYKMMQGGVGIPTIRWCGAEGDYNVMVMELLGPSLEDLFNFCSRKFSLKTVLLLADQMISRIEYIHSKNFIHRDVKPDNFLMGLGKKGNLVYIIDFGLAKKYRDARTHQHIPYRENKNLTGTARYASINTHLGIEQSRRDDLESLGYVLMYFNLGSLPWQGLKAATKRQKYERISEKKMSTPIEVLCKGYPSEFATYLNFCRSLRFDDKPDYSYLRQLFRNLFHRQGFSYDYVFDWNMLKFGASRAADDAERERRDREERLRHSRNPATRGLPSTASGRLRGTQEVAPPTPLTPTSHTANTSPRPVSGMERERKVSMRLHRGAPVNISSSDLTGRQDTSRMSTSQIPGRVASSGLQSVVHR

SMILES | AC50 | outcome
S=C(S)NCCNC(=S)S.[Mn+2].[S-]C([S-])=NCCN=C([S-])[S-].[Zn+2] | 18.2 µM (active) and 33.6 µM (active) | –
CC(C)(c1ccc(O)cc1)c1ccc(O)cc1 | 25.4 µM (active) | –
O=C(Nc1ccc([N+](=O)[O-])cc1Cl)c1cc(Cl)ccc1O | – | inactive
S=C([S-])NCCNC(=S)[S-].[Mn+2] | 25 µM (active) | –
CC(C)CCCCCCc1ccc(O)cc1 | – | inactive

Target: human Colony Stimulating Factor 1 Receptor (CSF1R), CSF1R (gene 1436) (UniProt P07333)
Assay: NVS_ENZ_hCSF1R: NovaScreen (NVS) Enzymatic Assay for human Colony Stimulating Factor 1 Receptor (CSF1R) (AID 2283150)
How it was run: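 Compounds screened in duplicate at 25 uM, then concentration-response (top 50 uM) for those passing threshold such as 30% inhibition; recombinant CSF1R activity measured 1 h post-dosing via fluorescent substrate/product mobility-shift separation, loss of signal versus DMSO.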

SMILES | outcome | AC50
O=C(O)C1(C(=O)Nc2ccc(Cl)cc2Cl)CC1 | inactive | –
S=C(S)NCCNC(=S)S.[Mn+2].[S-]C([S-])=NCCN=C([S-])[S-].[Zn+2] | – | 963 nM (active) and 315 nM (active) and 12.9 µM (active)
S=C([S-])NCCNC(=S)[S-].[Mn+2] | – | 5.51 µM (active)

Target: human Dual Specificity Protein Phosphatase 3 (DUSP3), DUSP3 (gene 1845) (UniProt P51452)
Assay: NVS_ENZ_hDUSP3: NovaScreen (NVS) Enzymatic Assay for human Dual Specificity Protein Phosphatase 3 (DUSP3) (AID 2283152);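 note: phosphatase activity of recombinant human DUSP3 on a fluorogenic substrate without cells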
How it was run: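 Cell-free fluorescence-intensity enzyme activity assay with recombinant protein and substrate; loss of signal fitted relative to DMSO baseline. Primary screen in duplicate at 25 uM, actives then run in concentration series; measured 0 h after dosing.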

Chain of human Dual Specificity Protein Phosphatase 3 (DUSP3), DUSP3 (gene 1845) (P51452 whole entry, looked up): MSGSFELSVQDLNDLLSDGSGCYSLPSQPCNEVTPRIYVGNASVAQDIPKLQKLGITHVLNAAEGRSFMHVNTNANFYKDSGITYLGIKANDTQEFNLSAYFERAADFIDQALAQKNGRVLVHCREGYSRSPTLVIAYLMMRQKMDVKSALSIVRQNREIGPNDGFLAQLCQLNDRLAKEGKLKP

SMILES | AC50 | outcome
N[C@@H](Cc1cc(I)c(Oc2ccc(O)c(I)c2)c(I)c1)C(=O)O | 6.35 µM (active) | –
CCCCOC(=O)[C@@H](C)Oc1ccc(Oc2ccc(C(F)(F)F)cn2)cc1 | – | inactive
S=C([S-])NCCNC(=S)[S-].[Mn+2] | – | inactive
COC(=O)CSc1cc(N=c2sc(=O)n3n2CCCC3)c(F)cc1Cl | – | inactive

Target: human Ephrin type-B Receptor 1 (EphB1), EPHB1 (gene 2047) (UniProt P54762)
Assay: NVS_ENZ_hEphB1: NovaScreen (NVS) Enzymatic Assay for human Ephrin type-B Receptor 1 (EphB1) (AID 2283154)
Description: NVS_ENZ_hEphB1 is a biochemical, single-readout assay that uses extracted gene-proteins in a cell-free assay. Measurements were taken 1 hour after chemical dosing in a 384-well plate.NVS_ENZ_hEphB1 is one of one assay component(s) measured or calculated from the NVS_ENZ_hEphB1 assay. It is designed to make measurements of enzyme activity, a form of enzyme reporter, as detected with fluorescence intensity signals by Fluorescence and electrophoretic mobility shift technology.Data from the assay component NVS_ENZ_hEphB1 was analyzed into 1 assay endpoint. This assay endpoint, NVS_ENZ_hEphB1, was analyzed in the positive analysis fitting direction relative to DMSO as the negative control and baseline of activity. Using a type of enzyme reporter, loss-of-signal activity can be used to understand changes in the enzymatic activity as they relate to the gene EPHB1. Furthermore, this assay endpoint can be referred to as a primary readout, because this assay has produced multiple assay endpoints where this one serves a enzymatic activity function. To generalize the intended target to other relatable targets, this assay endpoint is annotated to the kinase intended target family, where the subfamily is receptor tyrosine kinase.
Binding assays used specific radioligands (tritiated, iodinated) with non-radioactive competitive displacement ligands in agonist or antagonist protocols (as indicated) and various reference compounds and inhibitors to titrate specific binding to receptors and transporters. Most enzyme assays (CYPs, kinases, phosphatases, proteases, HDACs) used recombinant protein and specific substrates (fluorescence mostly, some colorimetric and radioactive) and inhibitors, followed by a biochemical separation of substrate and product. All assays for the biochemical HTS were initially run in duplicate at a single concentration (10 uM for CYP450 assays and 25 uM for all others). […] Each assay was run with positive and negative controls, and concurrent controls on every plate. The follow-up (secondary) screen tested active chemical-pairs in concentration series, as well as a few additional assays not tested in the primary screen, some selected negative inactives, and several cases re-run in the concentration series for confirmatory purposes.

Chain of human Ephrin type-B Receptor 1 (EphB1), EPHB1 (gene 2047) (P54762 whole entry, looked up): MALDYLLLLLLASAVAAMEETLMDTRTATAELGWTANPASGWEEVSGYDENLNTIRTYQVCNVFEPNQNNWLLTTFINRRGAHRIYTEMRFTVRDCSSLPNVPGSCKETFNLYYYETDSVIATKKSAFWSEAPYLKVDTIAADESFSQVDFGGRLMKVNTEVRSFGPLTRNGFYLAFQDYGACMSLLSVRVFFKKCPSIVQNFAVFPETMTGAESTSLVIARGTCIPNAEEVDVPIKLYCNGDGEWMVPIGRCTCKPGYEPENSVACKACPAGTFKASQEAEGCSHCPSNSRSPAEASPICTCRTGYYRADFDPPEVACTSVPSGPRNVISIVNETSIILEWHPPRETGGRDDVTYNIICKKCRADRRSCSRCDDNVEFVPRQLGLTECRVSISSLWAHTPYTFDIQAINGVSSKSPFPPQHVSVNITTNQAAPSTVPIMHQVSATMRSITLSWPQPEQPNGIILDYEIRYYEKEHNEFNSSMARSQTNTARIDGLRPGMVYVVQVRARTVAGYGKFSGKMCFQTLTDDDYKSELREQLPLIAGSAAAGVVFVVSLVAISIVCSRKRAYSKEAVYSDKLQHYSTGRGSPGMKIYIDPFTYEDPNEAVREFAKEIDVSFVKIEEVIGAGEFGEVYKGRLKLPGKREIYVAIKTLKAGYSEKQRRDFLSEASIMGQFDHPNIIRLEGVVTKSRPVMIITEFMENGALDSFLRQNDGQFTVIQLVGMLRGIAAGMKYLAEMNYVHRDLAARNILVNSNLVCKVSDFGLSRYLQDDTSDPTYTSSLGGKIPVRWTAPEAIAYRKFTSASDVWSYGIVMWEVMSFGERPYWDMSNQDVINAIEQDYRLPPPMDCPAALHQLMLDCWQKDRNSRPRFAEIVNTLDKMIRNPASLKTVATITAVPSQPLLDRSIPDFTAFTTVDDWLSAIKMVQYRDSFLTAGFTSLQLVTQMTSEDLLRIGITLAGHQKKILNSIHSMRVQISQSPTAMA

SMILES | outcome
Oc1ccc(C(c2ccc(O)cc2)C(Cl)(Cl)Cl)cc1 | inactive
N#CSCSc1nc2ccccc2s1 | inactive
COC(=O)CSc1cc(N=c2sc(=O)n3n2CCCC3)c(F)cc1Cl | inactive

Target: human Ephrin type-A Receptor 1 (EphA1), EPHA1 (gene 2041) (UniProt P21709)
Assay: NVS_ENZ_hEphA1: NovaScreen (NVS) Enzymatic Assay for human Ephrin type-A Receptor 1 (EphA1) (AID 2283158);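 note: activity is signal loss versus DMSO meaning EphA1 kinase inhibition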
How it was run: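 Fluorescent substrate conversion, resolved by mobility-shift separation, measured 1 hour post-dosing using recombinant enzyme; signal loss relative to DMSO baseline. Single-concentration duplicates at 25 uM preceded singleton concentration series topping at 50 uM.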

Chain of human Ephrin type-A Receptor 1 (EphA1), EPHA1 (gene 2041) (P21709 whole entry, looked up): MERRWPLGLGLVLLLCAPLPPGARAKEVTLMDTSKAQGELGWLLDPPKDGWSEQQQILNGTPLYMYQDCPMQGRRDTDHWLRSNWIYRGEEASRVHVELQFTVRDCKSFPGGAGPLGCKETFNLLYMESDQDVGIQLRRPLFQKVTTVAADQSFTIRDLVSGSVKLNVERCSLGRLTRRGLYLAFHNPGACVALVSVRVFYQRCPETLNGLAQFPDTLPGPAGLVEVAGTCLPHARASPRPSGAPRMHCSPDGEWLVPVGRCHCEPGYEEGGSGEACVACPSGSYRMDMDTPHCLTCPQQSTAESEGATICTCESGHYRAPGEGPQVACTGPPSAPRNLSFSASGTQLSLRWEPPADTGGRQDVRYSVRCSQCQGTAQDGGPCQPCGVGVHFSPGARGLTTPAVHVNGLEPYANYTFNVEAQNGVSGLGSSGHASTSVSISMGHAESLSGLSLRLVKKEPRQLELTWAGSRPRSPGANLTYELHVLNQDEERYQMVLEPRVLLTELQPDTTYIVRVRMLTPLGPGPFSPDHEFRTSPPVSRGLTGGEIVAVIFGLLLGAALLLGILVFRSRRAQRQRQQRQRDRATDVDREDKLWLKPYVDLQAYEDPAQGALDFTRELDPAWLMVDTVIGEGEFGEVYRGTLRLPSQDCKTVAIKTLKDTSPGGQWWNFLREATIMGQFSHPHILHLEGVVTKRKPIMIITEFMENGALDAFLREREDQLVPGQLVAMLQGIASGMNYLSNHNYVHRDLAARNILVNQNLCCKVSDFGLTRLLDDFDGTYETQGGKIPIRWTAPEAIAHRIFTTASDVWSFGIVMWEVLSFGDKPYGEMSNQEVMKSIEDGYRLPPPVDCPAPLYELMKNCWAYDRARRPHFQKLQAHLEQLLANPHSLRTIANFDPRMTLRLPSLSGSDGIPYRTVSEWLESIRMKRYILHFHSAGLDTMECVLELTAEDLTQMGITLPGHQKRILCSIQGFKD

SMILES | outcome | AC50
N[C@@H](Cc1cc(I)c(Oc2ccc(O)c(I)c2)c(I)c1)C(=O)O | inactive | –
S=C(S)NCCNC(=S)S.[Mn+2].[S-]C([S-])=NCCN=C([S-])[S-].[Zn+2] | inactive | 43.5 µM (active)
N#CSCSc1nc2ccccc2s1 | inactive | –
